Each structure is given as a SMILES string. Screen size: about 330,000 compounds; about 960 (0.29%) were called active.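 Rule for the calls: active = compounds whose signal lies at least 3.5 SD above the mean of all wells on their plate; inactive = the rest.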 The entries come from a sample that favours actives as a whole.

The test can be described thus: inducers of MIN6 beta-cell proliferation, primary screen, ATP luminescence, uHTS (AID 2380).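 Note: 0% = DMSO-treated cells in low-serum medium and 100% = 10% serum control.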 The following applies: MIN6 cells proliferation, ATPlite luminescence, 48 h, at 10 µM, active compounds read high. A general note: ATP-based viability assays read luminescence as a measure of living cells.
For the molecule `COc1ccc(CNCCc2ccc3c(c2)OCO3)c(OC)c1OC`, the proliferation was 5.73% (inactive).

Regarding `O=C(N/N=C/c1c(O)n(Cc2ccccc2)c(=O)[nH]c1=O)c1ccccc1`, the proliferation was 5.26% (active).

As for `c1ccc(CCNC2CCCCCC2)cc1`, the proliferation was 1.52% (inactive).

For the molecule `CC(=O)c1ccc(OC(NC(=O)Cc2ccccc2)C(Cl)(Cl)Cl)cc1` (stereo not given), the proliferation was -1.48% (inactive).

Consider `O=c1[nH]c(=O)n(Cc2ccccc2)c(O)c1/C=N/Nc1c(F)c(F)c(F)c(F)c1F`, for which the proliferation is 1.39% (inactive).

In the case of `CCOc1cccc(=NC2CCCCC2)c2c(C)[nH]c(C)c12`, the proliferation is -3.34% (inactive).

Take `COC(=O)COc1cc(C)cc2oc(=O)c3c(c12)CCCC3`: the proliferation is 5.08% (active).

Regarding `COc1ccc(C(=O)CC2C(=O)N(C)C(=O)N(C)C2=O)cc1`, the proliferation is -0.73% (inactive).

`O=C(N/N=C/c1c(O)n(C2CC2)c(=S)[nH]c1=O)c1ccccc1`: the proliferation was -1.64% (inactive).

In the case of `Cc1cc(OCc2cc(C(=O)O)oc2C)c2c3c(c(=O)oc2c1)CCCC3`, the proliferation was -3.8% (inactive).

`COc1cc(OC)cc(C2(C#N)CCN(C)CC2)c1`: the proliferation was -0.56% (inactive).

Consider `CC1(C)Cc2c(C#N)c(N3CCNCC3)nc(-c3ccco3)c2CS1`, for which the proliferation is -3.88% (inactive).

For `CCC1(C)CC(CCNCc2ccc(N(C)C)cc2)(c2ccc(F)cc2)CCO1` (stereo not given), the proliferation was -4.45% (inactive).

As to `c1cc2c(cc1CCNC1CCCCCC1)OCO2`, the proliferation was 8.35% (active).

With `COC(=O)C1=C(c2ccc(Cl)c(C(F)(F)F)c2)C[C@@H]2CC[C@H]1N2C(=O)NC(C)C`, the proliferation was -1.97% [100% = growth in 10% serum, cells starved in 0.2% serum] (inactive).

The values are drawn from PubChem BioAssay AID2380 (Sanford-Burnham Center for Chemical Genomics, 2010).
